# Rows were chosen to be rich in hits. Some 12% of all compounds tested hit in one or more screens of this group.
# Sfp inh = qHTS Assay for Inhibitors of Bacillus subtilis Sfp phosphopantetheinyl transferase (PPTase); actives 3.5% (n = 310,000); Biochemical Sfp PPTase activity, qHTS; 4'-phosphopantetheinyl transferase ffp (Bacillus subtilis), Q9F4F7; Potency, µM, actives largely listed as inhibitors;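 note: the enzyme is Sfp with the accession as filed and its product quenches rhodamine fluorescence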
#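 Step 1, compound plus 15 nM Sfp-PPTase, 15 min, room temperature. Step 2, add rhodamine-CoA (5 uM) and BHQ-2-YbbR (12.5 uM). Step 3, read 525/598 nm fluorescence at 0 and 30 min.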
# RORgamma inh = qHTS for inhibitors of ROR gamma transcriptional activity; Drosophila S2 Gal4-RORgamma UAS-luciferase reporter, 20 h; Potency, µM (highest dose often 53.6 µM), most hits filed as inhibitors; actives 5.4% (n = 310,000); note: nearly all actives have a fitted effect of over 60% in size
# Target sequence (P51450 whole entry, looked up, the tested form may be a part): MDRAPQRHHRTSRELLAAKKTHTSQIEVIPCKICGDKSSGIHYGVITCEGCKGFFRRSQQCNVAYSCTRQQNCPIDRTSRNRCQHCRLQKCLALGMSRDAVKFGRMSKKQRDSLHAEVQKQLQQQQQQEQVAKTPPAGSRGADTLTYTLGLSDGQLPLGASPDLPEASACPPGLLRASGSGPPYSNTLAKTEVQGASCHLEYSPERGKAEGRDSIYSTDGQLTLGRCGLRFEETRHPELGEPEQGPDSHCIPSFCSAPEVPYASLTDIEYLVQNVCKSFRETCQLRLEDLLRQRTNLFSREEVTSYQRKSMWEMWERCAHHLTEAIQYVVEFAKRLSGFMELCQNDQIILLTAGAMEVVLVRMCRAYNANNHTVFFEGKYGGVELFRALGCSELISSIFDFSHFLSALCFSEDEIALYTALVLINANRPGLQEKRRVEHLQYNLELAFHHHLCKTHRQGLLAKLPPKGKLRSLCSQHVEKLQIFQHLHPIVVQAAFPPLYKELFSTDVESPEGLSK
#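 Stably transfected Drosophila Schneider cells are the test system, with ROR gamma fused to Gal4 and luciferase under UAS control; luminescence is read after 20 hr of 700 uM copper sulfate induction at ambient temperature.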
# PLK1 PBD inh = qHTS for Inhibitors of PLK1-PDB (polo-like kinase 1 - polo-box domain): Primary Screen. Serine/threonine-protein kinase PLK1 (Homo sapiens), P53350. AID 720504, 2013. actives 2.8% (n = 360,000). Plk1 PBD binding of FITC phosphopeptide, fluorescence polarization. Potency, µM, usual class: inhibitors; note: series mostly up to about 57 µM; nearly all actives have a fitted effect of over 65% in size
# ALDH1A1 block = qHTS Assay for Inhibitors of Aldehyde Dehydrogenase 1 (ALDH1A1); Aldehyde dehydrogenase 1A1 (Homo sapiens), P00352; Purified ALDH1A1, NADH fluorescence, propionaldehyde substrate; Potency, µM (doses to about 75.3 µM), usual class: inhibitors; actives 7.3% (n = 220,000); AID 1030, 2008; active = well fitted inhibition curve with a large enough effect, not every such curve was filed as active; inconclusive = small, poorly fitted or top-dose-only effect, or another doubt; inactive = no such curve, though single readings can be large or run the other way
# VP16 counter = VP16 counterscreen qHTS for inhibitors of ROR gamma transcriptional activity; Potency, µM (series often up to 53.6 µM), actives largely listed as inhibitors; Drosophila S2 Gal4-VP16 UAS-luciferase, luminescence, 20 h; actives 3.5% (n = 310,000);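 note: Gal4-VP16 expression switched on by copper sulfate through the metallothionein promoter; nearly all actives have a fitted effect of over 50% in size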
# A number is an active result; n = inactive; u = inconclusive; x = no result shown; [ ] = remark or other dose. Unless noted, calls come from the whole dose curve; as a rule, active = well fitted curve in the direction sought with a large enough effect; inconclusive = small, poorly fitted or top-dose-only effect, or another doubt; inactive = no such curve, though single readings can be large; an effect the other way counts as inactive or inconclusive.
SMILES,Sfp inh,RORgamma inh,PLK1 PBD inh,ALDH1A1 block,VP16 counter
Cc1ccc(S(=O)(=O)c2nc(-c3ccco3)oc2N2CCC(C)CC2)cc1,n,n,n,x,n
NC(=O)c1nnsc1-c1ccco1,x,x,n,x,x
O=C(Nc1cc(S(=O)(=O)N2CCOCC2)ccc1N1CCCCC1)c1ccc(Cl)cc1,x,x,5.3µM,x,x
CCN(CC)c1ccc(C=O)c(OC)c1,u,n,n,4µM,n
C#CCOC(=O)NC(/C=C/CCCC)c1ccccc1 (stereo unspecified),n,n,x,n,n
Cn1nc(C2CC2)cc1NC(=O)C1(C)CCN1C(=O)CCc1ccccc1 (stereo unspecified),x,x,n,x,x
O=C(Nc1ccc(Cl)cc1C(=O)c1ccccn1)c1ccccc1,x,x,n,x,x
O=C(NC(=S)N1CCCCC1)c1cccnc1,u,0.708µM,n,n,3.16µM
CCCOc1ccc([N+](=O)[O-])cc1C1NC(=S)NC(c2ccccc2)=C1C(=O)OCC (stereo unspecified),n,6.31µM,n,u,20µM
O=C(CC12CC3CC(C1)CC(CC(=O)N1CCCC1)(C3)C2)N1CCCC1,n,n,n,n,n
CN(C)S(=O)(=O)N1CCN(c2ccc([N+](=O)[O-])c(N3CCCCC3)c2)CC1,n,u,n,3.98µM,n
COC(=O)[C@@]1(Cc2ccc(F)cc2)[C@H]2c3cc(C(=O)N(C)C)n(CCc4ccc(O)c(O)c4)c3C[C@H]2CN1C(=O)c1ccccc1,n,n,x,n,n
C[C@@H]1C(=O)OC2C[C@@]34[C@H]5C[C@@H](C(C)(C)C)[C@@]36C(O)C(=O)O[C@H]6O[C@@]4(C(=O)O5)[C@]21O (stereo partly specified),n,n,x,n,n
CCN(CC)S(=O)(=O)c1ccc(NS(=O)(=O)c2ccc(F)cc2)cc1,n,n,n,13µM,n
O=C(N/N=C/c1cccc(OCc2ccccc2)c1)c1ccc(Br)cc1,n,u,n,n,u
CCOC(=O)c1ccc(NC(=O)c2nc[nH]c2C(=O)N[C@H](C)CO)cc1,x,x,n,x,x
COC(=O)c1cccc(Cn2nc(C)c([N+](=O)[O-])c2C)c1,n,n,21µM,n,n
CC(=O)Nc1nc(C)c(-c2csc(Nc3cccc(C(C)=O)c3)n2)s1,n,n,n,x,n
Cc1ccc(C)c(OCc2nnc(N)s2)c1,n,12.6µM,n,u,n
Cc1cccc(NC(=O)/C=C/c2ccc(Cl)cc2)n1,n,1.6µM,n,n,7.1µM
CCOC(=O)[C@@H]1[C@H]2COc3ccccc3[C@@H]2N2C(=O)N(c3ccc(C)cc3)C(=O)[C@@]12C,x,x,n,x,x
CCCNC(=O)OC[C@@H]1O[C@H](CCO/N=C(\C)CCN2CCc3nc(CC)c(CC)cc3C2)C=C[C@@H]1Oc1ccc(OC)cc1,n,n[10 µM],x,n[13.5 µM],n[10 µM]
COc1ccc(C(=O)NC2(C(F)(F)F)NC(=O)N(CCCc3ccccc3)C2=O)cc1OC (stereo unspecified),n,u,27µM,n,n
CCc1c(C)c(C#N)c2[nH]c3ccccc3n2c1=S,79.4µM,n,13.4µM,x,n
COc1ccc(-c2ccc(-c3cc(=O)oc4cc(OC)c(OC)c(OC)c34)cc2)cc1,n,n,n,n,n
SMILES,Sfp inh,RORgamma inh,PLK1 PBD inh,ALDH1A1 block,VP16 counter
Cc1cc(O)c(C)c2sc(N)nc12,n,n,x,x,n
Cc1cnc(CNc2ncncc2-c2ccoc2)cn1,n,n,x,u,n
Cc1ccc(N(CC(=O)N/N=C/c2ccco2)S(=O)(=O)c2ccccc2)cc1,32µM,n,n,n,u
CN1CCN(c2cccc3c2S(=O)(=O)N[C@@H](Cc2ccccc2)CO3)CC1,x,x,n,x,x
NNC(=S)NC1CCCCC1,n,2.82µM,n,n,7.08µM
COCCNC(=O)C1(C)CCCN(Cc2ccc(Oc3ccccc3)cc2)C1 (stereo unspecified),x,x,n,x,x
CCNC(=O)C1CCCN(C(=O)c2cccc(OC(F)(F)F)c2)CC1 (stereo unspecified),x,x,n,x,x
O=C(COc1ccccc1Cl)N1CCN(c2ccc([N+](=O)[O-])c(N3CCOCC3)c2)CC1,n,u,n,11.2µM,n
Cc1cccc(NC2=NCC(=O)N2Cc2ccccc2)c1,n,n,n,25µM,n
N#CC(C#N)=C(Nc1ccc(F)cc1)SCc1cccc(Br)c1,n,u,u,n,7.9µM
NCCC[C@@H](CC(=O)N[C@@H]1CCNC[C@H]1C(=O)N[C@H](CC(=O)N[C@@H](CCC(=O)O)CC(=O)O)Cc1c[nH]c2ccccc12)NC(=O)C[C@H](CO)NC(=O)[C@@H]1CNCC[C@H]1N,n,n,x,u,n
CCCCC(=O)Nc1sc2c(c1C(N)=O)CCC2,n,u,u,u,n
O=C1N[C@@H](Cc2ccccc2)C(=O)N2CCCC12 (stereo partly specified),n,n,n,n,n
CN(C)S(=O)(=O)c1cccc(NC(=S)N2CCc3ccccc32)c1,u,14.1µM,n,17.8µM,u
COc1ccc(C#Cc2ccc3c(c2)O[C@@H](CN(C)C(=O)Nc2cccc(OC)c2)[C@H](C)CN([C@@H](C)CO)S3(=O)=O)cc1,x,x,n,x,x
O=C(Nc1cccc(Cl)c1N1CCCCC1)c1ccc2c(c1)OCCO2,n,n,n,n,n
Cc1ccc(N(C)S(=O)(=O)c2cccc(C(=O)OCC(=O)N(C)Cc3ccccc3)c2)cc1,x,x,n,x,x
CC(C)C[C@H](NC(=O)c1[nH]cnc1C(=O)N[C@@H](C)C(=O)OCc1ccccc1)C(=O)OC(C)(C)C,n,7.1µM,n,x,16µM
N=c1c2c(ncn1Cc1ccco1)Oc1c(ccc3ccccc13)C2c1ccccc1 (stereo unspecified),50.1µM,u,n,n,u
O=S(=O)(Nc1ccc(-n2cccc2)cc1)c1ccc(Cl)c(Cl)c1,n,n,n,u,n
CCOC(=O)c1c(C)n(C)c2cc(-c3ccc(F)cc3)c(O)cc12,n,n,n,n,n
C[C@H](NC(=O)c1ccco1)C(=O)NNC(=O)COc1cccc(C(F)(F)F)c1,x,x,n,x,x
CN(C)S(=O)(=O)c1cccc(NC(=O)COc2ccc(C(=O)c3ccccc3)cc2)c1,n,u,n,x,u
Cc1ccc(OCC(=O)Nc2cc(C(C)(C)C)on2)cc1C,45µM,u,n,x,n
Cc1cnc(C(=O)OCC(=O)NC23CC4CC(CC(C4)C2)C3)cn1,n,n,n,25µM,n
SMILES,Sfp inh,RORgamma inh,PLK1 PBD inh,ALDH1A1 block,VP16 counter
O=C1C(Nc2ccccc2)=C(N2CCCCC2)C(=O)c2ccccc21,n,n,u,20µM,n
COc1cccc(C(=O)Nc2nnc(-c3ccc(Cl)cc3)o2)c1,n,u,n,x,1.58µM
CC(C)Oc1cccc(NC(=O)C2(C)CCN2C(C)C)c1 (stereo unspecified),x,x,n,x,x
Cc1ccccc1CS(=O)(=O)c1ncc(Cl)c(C(=O)Nc2ccc(F)cc2)n1,u,u,19µM,x,u
N#C/C(=C\c1ccc[nH]1)C(=O)Nc1ccccc1[N+](=O)[O-],n,n,n,x,n
Cc1ccccc1NC(=O)c1nc(S(C)(=O)=O)ncc1Cl,n,6.31µM,u,x,3.16µM

# From PubChem
